Source: PubChem BioAssay (National Center for Advancing Translational Sciences (NCATS))
Only a selection was taken, and hits are over-represented in it overall.
PI4K2A inh – qHTS for small molecular inhibitors of PI4K2A; Phosphatidylinositol 4-kinase type 2-alpha (Homo sapiens), Q9BTU6; purified PI4K2A, ADP-Glo luminescence, 1 h; hits give low values; activity change, negative = inhibition, % at 76.9 µM; 0.13% of 420,000 active; AID 1346378, 2018; in the data active means activity change below about -50%; inconclusive means mostly about -30% to -49%;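 further: -100% = wells without enzyme as full effect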
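PI4K2A activity was measured by ADP-Glo luminescence: enzyme (4 ug/mL stock) and phosphatidylinositol (1.2 mM stock) in Tris pH 7.5/MgCl2/EGTA/Triton X-100 buffer were reacted with ATP (300 microM stock) for one hour at ambient temperature.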
PI5P4Ka inh – qHTS for Inhibitors of phosphatidylinositol 5-phosphate 4-kinase (PI5P4K); Phosphatidylinositol 5-phosphate 4-kinase type-2 alpha (Homo sapiens), P48426; PI5P4Kalpha enzyme, ADP-Glo luminescence, 60 min; hits give low values; max response, %; 1.2% of 330,000 active; AID 652105, 2013; active means max response of -50% or lower; inconclusive means between -30% and -50%; inactive means -30% or higher; further: value at the top dose of about 77 µM
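Controls without substrate or without enzyme flank wells where PI5P4Kalpha converts substrate using 5 microM ATP (final). Incubation lasts 60 minutes at room temperature; ADP formed is read by ADP-Glo luminescence.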
Pin1 inhibitor – qHTS Assay to Find Inhibitors of Pin1; Pin1 FP peptide displacement, HiFluor488, 10 min; Potency, µM (highest dose often 115 µM), for inactives: at the highest dose activity, negative = inhibition, usual class: inhibitors; 0.009% of 390,000 active; AID 504891, 2011; active means well fitted inhibition curve with a large enough effect in the polarisation, with a control signal flat, not every such curve was filed as active; inconclusive means small, poorly fitted or top-dose-only effect, or effect the other way, or a change in a side signal; inactive means no such curve, though single readings can be large or run the other way; the % refers to the polarisation; further: potency means the concentration at half of the fitted maximal effect
PGK inhibitor – qHTS Assay to Find Inhibitors of Phosphoglycerate Kinase | PGK/GAPDH coupled, Kinase-Glo luminescence, 60 min | Potency, µM (highest dose often 57.5 µM), for the others: at the top dose activity change, negative = inhibition, usual class: inhibitors | 0.043% of 380,000 active | AID 602233, 2012; further: potency means the concentration at half of the fitted maximal effect; nearly all actives have a fitted effect of over 60% in size
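Luminescent ATP detection (Kinase-Glo Plus) follows a 60-minute room-temperature incubation, with wells lacking PGK as controls. Buffer: 100 mM TEA (pH 7.6), 5 mM MgCl2, 0.01% Tween-20. Coupling enzyme GAPDH (100 nM final) supplies unstable 1,3-BPG in-well.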
Tb PFK block – qHTS Assay to Find Inhibitors of T. brucei phosphofructokinase; ATP-dependent 6-phosphofructokinase (Trypanosoma brucei brucei), O15648; T. brucei PFK, ADP-Glo luminescence; Potency, µM (series often up to 57.5 µM), without a hit: at the top dose activity, negative = inhibition, most hits filed as inhibitors; 0.17% of 330,000 active; AID 485367, 2010;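 further: potency means the concentration at half of the fitted maximal effect; 0% = uninhibited 1x PFK enzyme wells and -100% = no-enzyme wells; nearly all actives have a fitted effect of over 60% in size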
Target sequence (O15648 whole entry, looked up): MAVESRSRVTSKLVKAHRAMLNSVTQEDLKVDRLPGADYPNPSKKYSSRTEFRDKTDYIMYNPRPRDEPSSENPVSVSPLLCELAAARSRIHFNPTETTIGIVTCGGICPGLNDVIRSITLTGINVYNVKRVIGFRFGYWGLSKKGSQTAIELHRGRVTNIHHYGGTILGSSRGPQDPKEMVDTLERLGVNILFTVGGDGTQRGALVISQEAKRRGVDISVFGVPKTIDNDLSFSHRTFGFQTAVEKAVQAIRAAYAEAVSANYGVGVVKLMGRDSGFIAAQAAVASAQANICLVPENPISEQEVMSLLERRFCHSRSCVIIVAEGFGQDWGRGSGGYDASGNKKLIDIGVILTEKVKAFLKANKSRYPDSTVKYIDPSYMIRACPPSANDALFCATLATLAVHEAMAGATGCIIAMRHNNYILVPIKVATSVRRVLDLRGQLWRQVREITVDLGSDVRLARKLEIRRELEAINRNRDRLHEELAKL
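ADP-Glo luminescence quantified ADP after 45 min at room temperature, with 1.25 nM T. brucei PFK, 0.1 mM ATP and 0.5 mM fructose-6-phosphate in pH 8.0 TEA buffer. qHTS titrations up to 57 µM; curves classified by quality.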
An asterisk follows results filed as active; i = inactive; u = inconclusive; x = no result shown; ! = a repeat was not active; [ ] = remark or other dose. Unless noted, the call rests on the fitted dose curve; in most records, active means well fitted curve in the direction sought with a large enough effect; inconclusive means small, poorly fitted or top-dose-only effect, or another doubt; inactive means no such curve, though single readings can be large; an effect the other way counts as inactive or inconclusive. Unless noted, on the % scale 0 is the no-effect control and ±100 the full control effect.

SMILES | PI4K2A inh | PI5P4Ka inh | Pin1 inhibitor | PGK inhibitor | Tb PFK block
CCCc1[nH][nH]c(=O)c1C(c1ccccc1)C(C#N)C#N (stereo unspecified) | 15.3 | -50.2* | 0.6% | -2.6% | -18.7%
O=C(CN1C(=O)NC2(CCc3ccccc32)C1=O)c1ccc(Br)s1 (stereo unspecified) | -2.2 | u | 19.0% | -9.9% | -4.1%
O=C1NN(c2ccc(Cl)cc2)C(=O)/C1=C\c1ccc(-c2cccc(C(=O)O)c2)o1 | -3.0 | -69.2* | u | -28.8% | -8.1%
COc1ccc(/C=N/NC(=O)c2nn(-c3ccccc3)c(=O)c3c(N)scc23)cc1 | -64.6* | x | x | -5.6% | -11.8%
Oc1ccc(/C=N/NC(=S)Nc2cccnc2)c(O)c1 | 1.6 | -75.1* | u | -5.0% | -4.4%
O=[N+]([O-])c1cc(Cl)cc(/C=N\Nc2ccccn2)c1O | -2.5 | -60.3* | 0.7% | -8.3% | -4.4%
O=C(COC(=O)CNC(=O)c1ccc(Cl)c([N+](=O)[O-])c1)NNC(=O)c1cccs1 | -7.9 | 2.6 | 1.5% | -0.6% | 0.6%
NC(=O)c1ccsc1NC(=O)COC(=O)c1ccc(Cl)nc1 | -2.7 | -2.2 | 18.8% | 2.5% | -22.6%
COc1cc(SC#N)ccc1N=Cc1c(C)[nH]n(-c2cccc3ccccc23)c1=O | -52.6* | -10.0 | 15.8% | -12.1% | -2.5%
O=C(COC(=O)c1ccc(S(=O)(=O)NCc2ccco2)cc1)Nc1ccccc1 | 5.6 | -7.0 | 20.3% | 1.5% | -2.8%
CCOC(=O)C1=C(C)N(CCCCCC(=O)O)C(=O)NC1c1cccc([N+](=O)[O-])c1 (stereo unspecified) | 2.4 | -14.8 | 2.6% | -5.4% | -3.7%
CN1Cc2c(N3CCOCC3)nc(SCCC#N)c(C#N)c2CC1(C)C | 3.7 | -0.6 | 0.2% | -7.2% | -9.2%
Cc1cc(C)c(S(C)(=O)=O)c(N(C)N)n1 | 0.1 | -4.7 | -3.4% | -0.7% | -0.2%
COc1ccc2[nH]c3c4c(ccc3c2c1)C(=O)C=CC4=O | -4.4 | -65.2* | 33.2% | 2.5% | 12µM*
Cc1ccc(C)n1/N=C1/NC(=O)CS1 | -24.8 | -52.0* | u | u | 1.9%
O=C(CCc1ccc(O)cc1)c1c(O)cc(O)cc1O | 0.4 | -68.6* | 0.5% | -9.8% | 11.4%
C=CCn1c(SCC(=O)Nc2ccc(F)cc2)nc2cc(C(=O)O)ccc2c1=O | 1.3 | -51.0* | -0.3% | 7.2% | 1.1%
O=C(O)c1ccc2c(c1)C(=O)N(Cc1ccccc1)C2=O | 1.8 | -72.8* | -5.7% | -6.8% | -10.2%
Cc1ccc(S(=O)(=O)N2CCN(C(=O)c3ccccc3)CC2)cc1 | -5.6 | -1.7 | 6.1% | 3.7% | 1.2%
CCOC(=O)c1c(C)oc2c1c(C(c1ccncc1)N1CCOCC1)c(O)c1ccccc12 (stereo unspecified) | 8.0 | -21.8 | -6.2% | 8.2% | -0.9%
O=C(CNC(=O)c1ccccc1F)OCc1csc(-c2ccccc2)n1 | -4.8 | 6.1 | 3.9% | i | -5.1%
CCC(=O)Oc1ccc(-c2cnc3ccccc3n2)cc1 | -65.1* | x | 6.6% | x | -14.9%
c1ccc(N2CCN(c3nc4cc5c(cc4s3)OCCO5)CC2)cc1 | -1.1 | x | 3.8% | 9.8% | 0.4%
O=C(O)c1cc2ccc(O)cc2oc1=O | -5.4 | -3.5 | x | 8.9% | x
O=C(Nc1ccc(O)cc1)c1ccc2c(c1)C(=O)N(Cc1ccccc1)C2=O | -0.8 | -12.4 | -0.6% | -1.3% | -5.1%
SMILES | PI4K2A inh | PI5P4Ka inh | Pin1 inhibitor | PGK inhibitor | Tb PFK block
CC(=O)Nc1ccc(S(=O)(=O)NC(CC(=O)NCCc2ccccc2)C(C)C)cc1 (stereo unspecified) | -4.9 | x | -6.0% | -0.8% | -1.3%
CCCCN(CC)c1nc(N)c(C#N)c(CC#N)c1C#N | 8.3 | -70.9* | u | -8.6% | 1.1%
CN(/N=C/c1ccc(C(C)(C)C)cc1)C1=NCCN1 | -1.0 | -0.8 | -1.3% | 2.7% | 3.6%
Cc1ccc(/C=C/c2nc3ccccc3c(=O)[nH]2)cc1 | -6.5 | -0.6 | -4.5% | -8.1% | -0.3%
CN(Cc1cnc2nc(N)nc(N)c2n1)c1ccc(C(=O)N[C@@H](CCC(=O)O)C(=O)O)cc1 | -5.2 | -68.3*! | 4.5% | 3.0% | x
O=C(c1cccc(-n2cccc2)c1)N1CCN(S(=O)(=O)c2c(F)cccc2F)CC1 | -16.3 | -28.0 | 11.8% | -8.4% | u
